Measurements taken from PubChem BioAssay (EPA / NIEHS).
Records with an inconclusive call do not appear. Active and inactive are the calls of the source. The calls were made as follows: active = hit-call score of the fitted dose curve at least 0.9, where 1 is the maximum; inconclusive = response in the unintended direction; inactive = score below 0.9.

target: Ratio of Nucleoli Translocation and Cytoplasm, AR (gene 367) (UniProt P10275); assay: UPITT_HCI_U2OS_AR_TIF2_Nucleoli_Cytoplasm_Ratio_Antagonist: University of Pittsburgh U2OS Androgen Receptor-Transcriptional Intermediary Factor 2 (AR-TIF2) Antagonism High Content Imaging Assay for Ratio of Nucleoli Translocation and Cytoplasm (AID 2283999);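 also: antagonists lower the DHT-driven ratio of nucleolar to cytoplasmic red signal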
Excerpt: UPITT_AR_TIF2_PPIB is a cell-based, high-content imaging assay that uses U2OS, a human osteosarcoma cell line, expressing a human androgen receptor fused to red fluorescent protein and the coactivator TIF2 fused to green fluorescent protein. UPITT_HCI_U2OS_AR_TIF2_Nucleoli_Cytoplasm_Ratio_Antagonist is one of four assay components measured from the UPITT_AR_TIF2_PPIB assay. It is designed to make measurements of the ratio of red fluorescence localized in the nucleolar region of the cell nucleus to red fluorescence localized in the cytoplasm as detected with high-content fluorescent imaging.Data from the assay component UPITT_HCI_U2OS_AR_TIF2_Nucleoli_Cytoplasm_Ratio_Antagonist was analyzed into 1 assay endpoint. This assay endpoint, UPITT_HCI_U2OS_AR_TIF2_Nucleoli_Cytoplasm_Ratio_Antagonist, was analyzed in the positive analysis fitting direction relative to DHT as the baseline of activity. Using a type of binding reporter, measures of receptor for loss-of-signal activity can be used to understand the binding at the pathway-level as it relates to the gene AR.
Daughter plates containing 2 uL of 10 mM compounds in DMSO were prepared and replicated from the 384-well Library of Pharmacologically Active Compounds (LOPAC) master plates using the Bravo outfitted with a 384-well transfer head. Aluminum adhesive plate seals were applied with an Abgene Seal-IT 100 (Rochester, NY) plate sealer, and the plates were stored at -20 C in a Matrical MatriMinistore (Spokane, WA) automated compound storage and retrieval system. For screening, LOPAC daughter plates were withdrawn from -20C storage, thawed to ambient temperature, centrifuged 1-2 min at 50 g, and the plate seals were removed before the transfer of 98 uL of serum-free tissue culture medium (SFM) into wells using the BioTek Microflo liquid handler (BioTek, Winooski, VT) to generate a 200 uM intermediate stock concentration of library compounds (2.0% DMSO). The diluted compounds were mixed by repeated aspiration and dispensation using a 384-well P30 dispensing head on the Evolution P3 (EP3) liquid handling platform (PerkinElmer, Waltham, MA) and then 5 uL of diluted compounds was transferred to the wells of assay plates. In the LOPAC screen, compounds were individually tested at a final concentration of 20 uM (0.2% DMSO). After the diluted compounds had been transferred from the daughter plates to the primary HCS assay plates, aluminum adhesive plate seals were applied and the diluted daughter plates were stored frozen at -20C. To confirm active compounds identified in the primary screen, we withdrew the LOPAC daughter plates containing the 200 uM intermediate concentration of library compounds (2.0% DMSO) from -20C storage, thawed them to ambient temperature, centrifuged them for 1-2 min at 50 g, and removed the plate seals. A work list was generated to direct the Multiprobe Janus liquid handling platform (PerkinElmer) to cherry pick 75 uL from the wells of the diluted daughter plates that were flagged active in the primary screen and to reformat these into a 384-well plate hit confirmation daughter plate. Five microliters of primary HCS active compounds was then transferred into triplicate wells of assay plates using a 384-well P30 dispensing head on the Evolution P3 (EP3) liquid handling platform (PerkinElmer). […] Daughter plates containing 2 uL of the serially diluted compounds in DMSO were prepared and replicated from the 384-well serial dilution master plates using the Bravo outfitted with a 384-well transfer head. Aluminum adhesive plate seals were applied and plates were stored at -20C. For testing in the bioassays, daughter plates were withdrawn from -20C storage, thawed to ambient temperature, centrifuged for 1-2 min at 50 g, and the plate seals were removed before the transfer of 38 uL of SFM into wells using the BioTek Microflo liquid handler (BioTek) to generate an intermediate stock concentration of library compounds ranging from 1.95 to 500 uM (5.0% DMSO). […]

Ratio of Nucleoli Translocation and Cytoplasm, AR (gene 367), sequence (P10275 whole entry, looked up, the tested form may be a part): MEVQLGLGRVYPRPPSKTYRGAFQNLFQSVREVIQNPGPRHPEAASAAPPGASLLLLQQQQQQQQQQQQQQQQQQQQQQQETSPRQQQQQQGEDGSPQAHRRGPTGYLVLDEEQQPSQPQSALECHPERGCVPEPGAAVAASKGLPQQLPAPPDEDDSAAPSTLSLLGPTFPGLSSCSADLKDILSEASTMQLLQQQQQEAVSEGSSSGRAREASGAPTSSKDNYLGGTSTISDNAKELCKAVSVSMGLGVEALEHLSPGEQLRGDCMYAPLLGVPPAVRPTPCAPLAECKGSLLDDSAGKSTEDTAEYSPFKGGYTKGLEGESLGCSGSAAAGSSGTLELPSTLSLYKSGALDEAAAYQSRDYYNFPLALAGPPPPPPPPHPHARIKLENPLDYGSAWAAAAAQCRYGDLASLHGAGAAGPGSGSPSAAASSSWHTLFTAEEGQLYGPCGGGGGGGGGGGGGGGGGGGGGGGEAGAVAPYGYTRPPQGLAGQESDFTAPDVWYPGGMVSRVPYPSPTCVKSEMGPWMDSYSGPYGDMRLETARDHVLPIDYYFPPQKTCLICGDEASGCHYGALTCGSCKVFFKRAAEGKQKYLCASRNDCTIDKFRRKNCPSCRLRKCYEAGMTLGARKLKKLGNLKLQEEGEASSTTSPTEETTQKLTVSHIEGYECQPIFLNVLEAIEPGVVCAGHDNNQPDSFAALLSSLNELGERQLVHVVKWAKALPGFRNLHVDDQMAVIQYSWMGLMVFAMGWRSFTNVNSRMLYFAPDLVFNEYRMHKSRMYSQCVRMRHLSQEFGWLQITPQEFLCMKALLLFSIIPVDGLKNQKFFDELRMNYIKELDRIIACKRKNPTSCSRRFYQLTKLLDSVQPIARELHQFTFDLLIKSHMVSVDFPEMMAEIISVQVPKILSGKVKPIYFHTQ

Compound | outcome | AC50
CO/C=C(/C(=O)OC)c1ccccc1Oc1cc(Oc2ccccc2C#N)ncn1 | inactive | 
O=C(Nc1ccccc1)Nc1ccnc(Cl)c1 | inactive | 
CN(C)C(=S)SSC(=S)N(C)C |  | 9.92 µM (active)
CS/C(C)=N/OC(=O)N(C)SN(C)C(=O)O/N=C(\C)SC |  | 13.8 µM (active)
Cc1ccc(-c2c(Cl)nc(C#N)n2S(=O)(=O)N(C)C)cc1 | inactive | 
Cc1cc(Cl)ccc1OCC(=O)O | inactive | 
CCOC(=O)CC(SP(=S)(OC)OC)C(=O)OCC (configuration not stated) |  | 69.2 µM (active)
CC(C)Oc1cc(-n2nc(C(C)(C)C)oc2=O)c(Cl)cc1Cl | inactive | 
N#CC(CCc1ccc(Cl)cc1)(Cn1cncn1)c1ccccc1 (configuration not stated) | inactive | 
CCCC1COC(Cn2cncn2)(c2ccc(Cl)cc2Cl)O1 (configuration not stated) | inactive | 
N#Cc1nn(-c2c(Cl)cc(C(F)(F)F)cc2Cl)c(N)c1S(=O)C(F)(F)F (configuration not stated) | inactive | 
CCON=C(CC)C1=C(O)CC(c2c(C)cc(C)cc2C)CC1=O (configuration not stated) | inactive | 
